Results: PubChem BioAssay (NCI)
Compounds without any hit were thinned out: in the full panel of roughly 83,000, 20% have a hit.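 Single-concentration screen, 48 h exposure, 96-well plates. Endpoint: percent growth. Below 10 = active.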 Calls of active or inactive are those of the source.

What was measured:
Assay in all cases: NCI-60 one-dose screen, 48 h (100 = growth as untreated, 0 = no growth, -100 = all killed)
Conditions in all cases: 10 µM unless noted
HCT-15 colon = test system: HCT-15 colon
HT29 colon = test system: HT29 colon
SNB-19 CNS = test system: SNB-19 CNS
U251 CNS = test system: U251 CNS
PC-3 prostate = test system: PC-3 prostate
SK-MEL-5 melanoma = test system: SK-MEL-5 melanoma
UACC-62 melanoma = test system: UACC-62 melanoma
LOX IMVI melanoma = test system: LOX IMVI melanoma
SK-MEL-28 melanoma = test system: SK-MEL-28 melanoma
EKVX NSCLC = test system: EKVX NSCLC
SN12C renal = test system: SN12C renal
UO-31 renal = test system: UO-31 renal
TK-10 renal = test system: TK-10 renal
ACHN renal = test system: ACHN renal
CAKI-1 renal = test system: CAKI-1 renal
A498 renal = test system: A498 renal
CCRF-CEM leukemia = test system: CCRF-CEM leukemia
MOLT-4 leukemia = test system: MOLT-4 leukemia
SK-MEL-2 melanoma = test system: SK-MEL-2 melanoma

Measured: growth

NC1=NC(c2cccc(Br)c2)c2sc3ccc(Cl)cc3c2N1 (configuration not stated)
inactive: HCT-15 colon 103% | HT29 colon 104% | SNB-19 CNS 97.3% | U251 CNS 103% | PC-3 prostate 88.7% | SK-MEL-5 melanoma 96.5% | UACC-62 melanoma 84.5% | LOX IMVI melanoma 98.8% | SK-MEL-28 melanoma 118% | EKVX NSCLC 85.5% | SN12C renal 93.5% | UO-31 renal 62.8% | TK-10 renal 123% | ACHN renal 92.9% | CAKI-1 renal 79.5% | A498 renal 104% | CCRF-CEM leukemia 121% | MOLT-4 leukemia 92.2%

COc1ccc(N2C(=O)C(Oc3ccccc3)C2c2ccc(C)cc2)cc1 (configuration not stated)
inactive: HCT-15 colon 91.2% | HT29 colon 97.8% | SNB-19 CNS 101% | U251 CNS 90.1% | PC-3 prostate 97.6% | SK-MEL-5 melanoma 104% | UACC-62 melanoma 102% | LOX IMVI melanoma 98.1% | SK-MEL-28 melanoma 99.5% | SK-MEL-2 melanoma 106% | EKVX NSCLC 88.8% | SN12C renal 104% | UO-31 renal 91.9% | TK-10 renal 126% | ACHN renal 95.7% | CAKI-1 renal 93% | A498 renal 77.9% | CCRF-CEM leukemia 101% | MOLT-4 leukemia 101%

CCn1cnc2c1c(=O)[nH]c(=O)n2CC1CCC(CNS(=O)(=O)c2ccc(OC3CCOCC3)c(F)c2)CC1 (configuration not stated)
inactive: HCT-15 colon 86.6% | HT29 colon 37.8% | SNB-19 CNS 59% | U251 CNS 67.9% | PC-3 prostate 45.9% | SK-MEL-5 melanoma 60.1% | UACC-62 melanoma 24.1% | LOX IMVI melanoma 38.4% | SK-MEL-28 melanoma 64.1% | SK-MEL-2 melanoma 74.8% | EKVX NSCLC 68.1% | SN12C renal 62.9% | UO-31 renal 55.2% | TK-10 renal 33.7% | CAKI-1 renal 46.2% | A498 renal 67.1% | CCRF-CEM leukemia 52.6% | MOLT-4 leukemia 63%

Cc1cc(O)c(C2=NN(c3ccc(S(N)(=O)=O)cc3)C(/C=C/c3ccccc3)C2)cc1Cl (configuration not stated)
active: UACC-62 melanoma -10.9%
inactive: HCT-15 colon 85.7% | HT29 colon 33.5% | SNB-19 CNS 66.4% | U251 CNS 22.5% | PC-3 prostate 32.6% | SK-MEL-5 melanoma 19.1% | LOX IMVI melanoma 18.5% | SK-MEL-28 melanoma 23.9% | SK-MEL-2 melanoma 34.1% | EKVX NSCLC 68.8% | SN12C renal 66.4% | UO-31 renal 78.2% | TK-10 renal 68.3% | ACHN renal 33.1% | CAKI-1 renal 48.7% | A498 renal 39.9% | CCRF-CEM leukemia 66.2% | MOLT-4 leukemia 73.3%

COc1ccc(-c2nnc(COc3ccc(Cl)cc3Cl)o2)cc1OC
inactive: HCT-15 colon 49.5% | HT29 colon 28.7% | SNB-19 CNS 44.6% | U251 CNS 37.2% | PC-3 prostate 43.7% | SK-MEL-5 melanoma 28.2% | UACC-62 melanoma 43.7% | LOX IMVI melanoma 16.1% | SK-MEL-28 melanoma 67.2% | SK-MEL-2 melanoma 57.6% | SN12C renal 12.1% | ACHN renal 13.7% | CAKI-1 renal 57.7% | A498 renal 15.9% | CCRF-CEM leukemia 29.3% | MOLT-4 leukemia 54.3%
active: EKVX NSCLC -15.8% | UO-31 renal -36.4% | TK-10 renal -8.66%

Cc1c(C(=O)NCCCc2ccccc2)sc2ncc(-c3ccc(Br)cc3)n12
inactive: HCT-15 colon 104% | HT29 colon 120% | SNB-19 CNS 101% | U251 CNS 100% | PC-3 prostate 102% | SK-MEL-5 melanoma 101% | UACC-62 melanoma 95.7% | SK-MEL-28 melanoma 104% | SK-MEL-2 melanoma 115% | EKVX NSCLC 106% | SN12C renal 98.7% | UO-31 renal 92% | TK-10 renal 135% | ACHN renal 103% | CAKI-1 renal 101% | A498 renal 110% | CCRF-CEM leukemia 96.8% | MOLT-4 leukemia 99.8%

O=C1c2cccc3cccc(c23)C(=O)N1Nc1nc(N2CCOCC2)nc(N2CCN(c3ccccc3)CC2)n1
inactive: HCT-15 colon 33.7% | HT29 colon 24.3% | SNB-19 CNS 45.6% | U251 CNS 59.3% | PC-3 prostate 43.4% | UACC-62 melanoma 32.2% | LOX IMVI melanoma 39.2% | SK-MEL-28 melanoma 52.5% | SK-MEL-2 melanoma 59.9% | EKVX NSCLC 50% | SN12C renal 64.8% | UO-31 renal 29.9% | TK-10 renal 96% | ACHN renal 41.2% | CAKI-1 renal 41.2% | CCRF-CEM leukemia 56.9% | MOLT-4 leukemia 42%
active: SK-MEL-5 melanoma 4.98% | A498 renal -3.12%

NC(=O)C1(Nc2ccc(Br)cc2)CCCC1
inactive: HCT-15 colon 107% | HT29 colon 102% | SNB-19 CNS 105% | U251 CNS 97.5% | PC-3 prostate 94.3% | SK-MEL-5 melanoma 103% | UACC-62 melanoma 96.4% | LOX IMVI melanoma 103% | SK-MEL-28 melanoma 106% | SK-MEL-2 melanoma 101% | EKVX NSCLC 92% | SN12C renal 102% | UO-31 renal 86.3% | TK-10 renal 104% | ACHN renal 101% | CAKI-1 renal 103% | A498 renal 99.8% | CCRF-CEM leukemia 99.8% | MOLT-4 leukemia 99%

CCOC(=O)c1c(C)oc2ncnc(N3CCN(C(=O)COc4ccc(C(C)(C)C)cc4)CC3)c12
inactive: HCT-15 colon 79.8% | HT29 colon 90.2% | SNB-19 CNS 85.4% | U251 CNS 89.5% | PC-3 prostate 59.3% | SK-MEL-5 melanoma 34.8% | UACC-62 melanoma 42.9% | LOX IMVI melanoma 75.5% | SK-MEL-28 melanoma 85.4% | SK-MEL-2 melanoma 93.7% | EKVX NSCLC 74% | SN12C renal 82.7% | UO-31 renal 48% | TK-10 renal 94.1% | ACHN renal 85.9% | CAKI-1 renal 84.3% | A498 renal 82% | CCRF-CEM leukemia 76.2% | MOLT-4 leukemia 59.1%

CC(C)(C)NC(=O)C(OC(=O)c1cccc(Cl)c1)c1ccc(Cl)cc1 (configuration not stated)
inactive: HCT-15 colon 103% | HT29 colon 87.6% | SNB-19 CNS 103% | U251 CNS 94.5% | PC-3 prostate 94% | SK-MEL-5 melanoma 98.2% | UACC-62 melanoma 104% | LOX IMVI melanoma 94.1% | SK-MEL-28 melanoma 105% | SK-MEL-2 melanoma 96.1% | EKVX NSCLC 109% | SN12C renal 101% | UO-31 renal 90.1% | TK-10 renal 93.2% | ACHN renal 107% | CAKI-1 renal 99.3% | A498 renal 83.1% | CCRF-CEM leukemia 103% | MOLT-4 leukemia 107%

Cc1ccc(-c2nc(N3CCN(CC(=O)Nc4ccc(Cl)c(C(F)(F)F)c4)CC3)c3ccccc3n2)cc1
inactive: HCT-15 colon 79.1% | HT29 colon 89.8% | SNB-19 CNS 98.8% | U251 CNS 93.2% | PC-3 prostate 79.1% | UACC-62 melanoma 83% | LOX IMVI melanoma 92.1% | SK-MEL-28 melanoma 105% | SK-MEL-2 melanoma 110% | EKVX NSCLC 87.3% | SN12C renal 94.6% | UO-31 renal 65.6% | TK-10 renal 101% | ACHN renal 95% | CAKI-1 renal 80.2% | A498 renal 74.6% | CCRF-CEM leukemia 89.5% | MOLT-4 leukemia 62.6%

COc1ccc(-c2ncnc3c2ncn3CC#CCCl)cc1
active: LOX IMVI melanoma -31.7% | UO-31 renal -86.7% | MOLT-4 leukemia 4.95%
inactive: HCT-15 colon 49.6% | HT29 colon 93.9% | SNB-19 CNS 72.5% | U251 CNS 29.4% | PC-3 prostate 57.1% | SK-MEL-5 melanoma 62.5% | UACC-62 melanoma 51.2% | SK-MEL-28 melanoma 86.7% | SK-MEL-2 melanoma 53.4% | EKVX NSCLC 115% | SN12C renal 46.3% | TK-10 renal 69.8% | ACHN renal 52.8% | CAKI-1 renal 61.8% | A498 renal 55.7% | CCRF-CEM leukemia 19.1%

Cc1cc(=O)oc2cc(OC(=O)CN3CCN(C)CC3)ccc12
inactive: HCT-15 colon 98.9% | HT29 colon 104% | SNB-19 CNS 95.6% | U251 CNS 105% | PC-3 prostate 95.2% | SK-MEL-5 melanoma 101% | UACC-62 melanoma 95.5% | LOX IMVI melanoma 97.9% | SK-MEL-28 melanoma 104% | SK-MEL-2 melanoma 106% | EKVX NSCLC 92.5% | SN12C renal 96.6% | UO-31 renal 92.8% | TK-10 renal 109% | CAKI-1 renal 85.8% | A498 renal 97.2% | CCRF-CEM leukemia 98.7% | MOLT-4 leukemia 101%

COc1ccc(-c2cnc3ccccc3n2)cc1
inactive: HCT-15 colon 99.9% | HT29 colon 118% | SNB-19 CNS 93.6% | U251 CNS 86.3% | PC-3 prostate 98% | SK-MEL-5 melanoma 101% | UACC-62 melanoma 91.6% | LOX IMVI melanoma 101% | SK-MEL-28 melanoma 104% | EKVX NSCLC 88.2% | SN12C renal 93.7% | UO-31 renal 81.9% | TK-10 renal 91.3% | ACHN renal 97.9% | CAKI-1 renal 84.4% | A498 renal 95% | CCRF-CEM leukemia 97.4% | MOLT-4 leukemia 103%

Cn1cc(-c2ccc3cc(-c4ccc(CC(=O)Nc5cc(C(C)(C)C)nn5C)cc4)cnc3c2)cn1
active: HCT-15 colon 5.84% | PC-3 prostate 3.81% | SK-MEL-5 melanoma -35.4% | UACC-62 melanoma -16.6% | SN12C renal 5.18% | UO-31 renal 1.27% | ACHN renal 3.05% | CAKI-1 renal 0.564% | A498 renal -18.5%
inactive: HT29 colon 22.6% | SNB-19 CNS 29.2% | U251 CNS 20.1% | LOX IMVI melanoma 14.1% | SK-MEL-28 melanoma 16.7% | EKVX NSCLC 23.5% | TK-10 renal 15.8% | CCRF-CEM leukemia 23% | MOLT-4 leukemia 13.2%

N#Cc1c(-c2ccccc2)nc(SCC(=O)Nc2nc(-c3ccc(Cl)cc3)cs2)[nH]c1=O
inactive: HCT-15 colon 104% | HT29 colon 93.3% | SNB-19 CNS 101% | U251 CNS 95.3% | PC-3 prostate 91.6% | SK-MEL-5 melanoma 97.9% | UACC-62 melanoma 88.4% | LOX IMVI melanoma 100% | SK-MEL-28 melanoma 101% | SK-MEL-2 melanoma 92.3% | EKVX NSCLC 106% | SN12C renal 104% | UO-31 renal 83.2% | TK-10 renal 110% | ACHN renal 103% | CAKI-1 renal 89% | A498 renal 87.7% | CCRF-CEM leukemia 92.2% | MOLT-4 leukemia 89.8%
